Shown are actives, neighbours in structure and some others; about 11% of the full set was active somewhere.
IL1B secr inh: inflammasome signaling inhibition, IL-1 beta readout. THP-1 LPS/ATP IL-1B secretion, AlphaLISA, 16 h; stronger effect = lower value. activity change, % at 57.5 µM. 360,000 tested, 4.7% active. AID 743279; in the data active = activity change below about -50%; inconclusive = mostly about -30% to -49%
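Secreted IL-1B measured by AlphaLISA bead assay after 16 h compound exposure of THP-1 cells; compounds (final up to 57.5 uM) added 1 h before LPS (250 ng/mL) and ATP (1.25 mM) stimulation; lower signal means less secretion.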
SW480 rereplic: induces DNA re-replication in SW480 colon adenocarcinoma cells. SW480 DNA re-replication, Hoechst DNA content imaging, 48 h. Potency, µM (titrated, usually from 46.1 µM), actives largely listed as activators. 340,000 tested, 1.8% active; also: nearly all actives have a fitted effect of over 55% in size
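250 cells/well; 23 nL cpd via pin tool; 48 hr, 37 C, 5% CO2; Hoechst 40 min; imager read of total nuclear intensity, ex 405/em 500-530 nm.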
RORgamma inh: inhibitors of mouse ROR gamma transcriptional activity; P51450; Drosophila S2 Gal4-RORgamma UAS-luciferase reporter, 20 h; Potency, µM (highest dose often 53.6 µM), actives largely listed as inhibitors; 310,000 tested, 5.4% active; AID 2551; also: nearly all actives have a fitted effect of over 60% in size
Target sequence (P51450 whole entry, looked up, the tested form may be a part): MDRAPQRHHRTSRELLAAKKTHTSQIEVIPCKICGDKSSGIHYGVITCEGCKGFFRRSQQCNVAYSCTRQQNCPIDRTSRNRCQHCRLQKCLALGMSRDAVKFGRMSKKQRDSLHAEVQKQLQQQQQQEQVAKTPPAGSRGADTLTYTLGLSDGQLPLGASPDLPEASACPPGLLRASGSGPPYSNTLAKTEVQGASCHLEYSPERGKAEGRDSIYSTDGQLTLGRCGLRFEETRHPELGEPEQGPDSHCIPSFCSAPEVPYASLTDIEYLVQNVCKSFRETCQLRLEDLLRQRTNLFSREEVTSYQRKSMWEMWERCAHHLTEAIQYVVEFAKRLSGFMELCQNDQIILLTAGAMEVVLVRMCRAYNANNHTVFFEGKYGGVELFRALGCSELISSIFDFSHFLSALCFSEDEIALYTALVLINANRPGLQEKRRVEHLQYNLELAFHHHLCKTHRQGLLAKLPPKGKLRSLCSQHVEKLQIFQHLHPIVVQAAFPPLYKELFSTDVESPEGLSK
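Luciferase reporter read in Schneider cells carrying Gal4-RORγ (mouse) and UAS-Photinus luciferase; cells given compound 1 h before 700 uM copper sulfate induction, then incubated 20 h at ambient temperature.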
VP16 counter: counter-screen for ROR gamma inhibitors: Gal4-VP16 reporter | AID 2546 | Potency, µM (top dose mostly 53.6 µM), most hits filed as inhibitors | 310,000 tested, 3.5% active | Drosophila S2 Gal4-VP16 UAS-luciferase, luminescence, 20 h;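 also: Gal4-VP16 expression switched on by copper sulfate through the metallothionein promoter; nearly all actives have a fitted effect of over 50% in size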
MCF10A rereplic: induces DNA re-replication in MCF 10a normal breast cells; Potency, µM (top dose mostly 46.1 µM), usual class: activators; AID 624296; MCF 10A DNA re-replication, Hoechst nuclear intensity, 48 h; 350,000 tested, 2.9% active; also: nearly all actives have a fitted effect of over 50% in size
Hits are given with their value; - = inactive; ? = inconclusive; . = not tested or not shown; [ ] = remark or other dose. Unless noted, calls follow the shape of the dose curve; as a rule, active = well fitted curve in the direction sought with a large enough effect; inconclusive = small, poorly fitted or top-dose-only effect, or another doubt; inactive = no such curve, though single readings can be large; an effect the other way counts as inactive or inconclusive.

SMILES	IL1B secr inh	SW480 rereplic	RORgamma inh	VP16 counter	MCF10A rereplic
O=C(Nc1ccc(C(=O)OC2CCCCC2)cc1)c1ccncc1	-	-	?	-	-
CCc1c(C)nc2cc(-c3cc(OC)cc(OC)c3)nn2c1N1CCCC1	?	-	7.1µM	13µM	-
COCCCNC(=S)Nc1cccc(SC)c1	-	-	1.58µM	11.2µM	-
CC1(C)OC(=O)C=C[C@@]2(C)C1C[C@@H](O)[C@]1(C)C2CC[C@@]2(C)C(c3ccoc3)OC(=O)[C@H]3O[C@]321 (stereo not given in full)	.	.	-	-	.
CCN(CC)c1nc(N)c2c(N)nc3c(c2c1C#N)CC(c1ccccc1)O3 (stereo not given)	-	?	-	-	20.6µM
CCOc1ccc(C(=O)Nc2cccc(C)n2)cc1	-	-	8.9µM	?	-
CCOC(=O)N1CCC(NCCNC(=O)c2cccs2)CC1	-	-	-	-	-
Clc1ccc(Cl)c(Cl)c1Cl	.	.	-	-	.
Cc1nc2c(OCc3ccc(Cl)cc3)cccn2c1N(C)C(=O)CCC1CCCC1	-	.	.	.	.
COc1cccc(NC(=O)C(Sc2nnc(Nc3ccccc3C)s2)c2ccccc2)c1 (stereo not given)	-51	-	-	-	-
O=C(NCc1cccnc1)c1nc(-c2ccc(C(F)(F)F)cc2)no1	-	-	?	3.16µM	-
C=Cc1ccccc1C=C	.	.	-	-	.
Cc1ccc(C)c(C(=O)OCC(=O)NC(=O)NCc2ccccc2)c1	-	.	.	.	.
C/C(=N\NC(=O)c1ccc([N+](=O)[O-])cc1)c1cccc([N+](=O)[O-])c1	-	-	-	-	-
CCCCn1c(C23CC4CC(CC(C4)C2)C3)n[nH]c1=S	-	-	2.82µM	3.16µM	-
CN(c1ccc(OC(=O)c2ccc(-n3cncn3)c([N+](=O)[O-])c2)cc1)S(=O)(=O)c1ccccc1	-	-	.	.	-
O=S(=O)(/C(=C/c1ccc(C(F)(F)F)cc1)c1nc2ccccc2[nH]1)c1ccccc1	-103.6	?	14.1µM	5.62µM	?
COCCn1c(-c2ccc(-c3ccc([N+](=O)[O-])cc3Br)o2)nc2c1c(=O)[nH]c(=O)n2CC(C)C	-	-	-	-	18µM
Cc1ccc2c(c1)-c1c(ssc1=S)C(C)(C)N2C(=O)c1ccco1	-57	?	-	-	-
CSc1ccc(C(c2c(C(=O)O)[nH]c3ccccc23)c2c(C(=O)O)[nH]c3ccccc23)cc1	-	?	-	-	20.6µM
C/C(Cn1nnc([N+](=O)[O-])n1)=N\NC(=O)c1ccccc1Cl	-	?	?	?	-
O=C(NNC(=O)c1cc(-c2ccccc2)nn1-c1ccccc1)c1ccccc1	-97.2	-	?	?	?
Cc1ccc(NC(=S)C2=C(O)c3sccc3N(C)S2(=O)=O)cc1	-	-	13µM	16µM	-
Nc1nonc1C(=O)NCCNCc1ccccc1	-	-	-	-	-
NC(=O)C1Cc2ccccc2CN1C(=O)c1nn(Cc2ccccc2)c(=O)c2ccccc12 (stereo not given)	-	-	.	.	-
SMILES	IL1B secr inh	SW480 rereplic	RORgamma inh	VP16 counter	MCF10A rereplic
CN(CC(=O)Nc1ccc(Cl)c(C(F)(F)F)c1)C(=O)c1ccc2c(c1)NC(=O)CS2	-	-	.	.	-
CCOc1ccccc1C1CC(=O)Nc2cc3c(cc21)OCO3 (stereo not given)	-	-	-	?	-
CC1=Nc2cc(C(=O)NCCN3CCOCC3)ccc2Sc2c(C)ccc(C)c21	-	-	-	-	?
COc1ccc2[nH]c(-c3cccc(F)c3)cc(=O)c2c1	-	0.731µM	-	-	1.3µM
COc1cc(C(N)=O)cc(Br)c1OCc1ccccc1	-	-	-	-	-
CCn1c(/C=C/c2ccc(O)cc2)nc2ccccc2c1=O	-96	-[9.22 µM]	?	-	?
CCC(=O)N(Cc1cc(=O)[nH]c2ccccc12)c1ccc(C)cc1C	-	-	-	-	-
CCN1C(=O)[C@H]2[C@H]3[C@H](O)[C@H](O)C/C(=N/O[C@@H]4O[C@@H](COC(C)=O)[C@@H](OC(C)=O)[C@@H](OC(C)=O)[C@H]4OC(C)=O)[C@H]3CC[C@@H]2C1=O	.	.	-[10 µM]	-[10 µM]	.
